Assay outcomes from PubChem BioAssay.
A selection: hits, their analogues and other compounds. The true share with any hit is near 5.8%.
KB-3-1 tox = KB-3-1 parental cell cytotoxicity | KB-3-1 viability, CellTiter-Glo ATP luminescence, 72 h | Potency, µM (highest dose often 46.1 µM), actives largely listed as cytotoxic | 400,000 tested, 1.4% active; note: % is set by controls: 0 for no effect and ±100 for the full control effect; nearly all actives have a fitted effect of over 60% in size
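Viability of parental KB-3-1 cells, measured by CellTiter-Glo luminescence, followed a 72 h incubation at 37 °C with pinned compounds in phenol-red-free DMEM containing 10% FBS.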
MCF10A rerep = induces DNA re-replication in MCF 10a normal breast cells. MCF 10A DNA re-replication, Hoechst nuclear intensity, 48 h. Potency, µM (highest dose often 46.1 µM), for the others: at the top dose activity, positive = re-replication, most hits filed as activators. 350,000 tested, 2.9% active. AID 624296; note: % of control where 0% means no effect; nearly all actives have a fitted effect of over 50% in size
KB-V1 cytotox = KB-V1 MDR subline cytotoxicity; AID 1347076; KB-V1 MDR cells viability, CellTiter-Glo, 72 h; Potency, µM (series often up to 46.1 µM), most hits filed as cytotoxic; 400,000 tested, 3.4% active; note: % is set by controls: 0 for no effect and ±100 for the full control effect; nearly all actives have a fitted effect of over 60% in size
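Following 72 h at 37 degrees C with compound, KB-V1 cell viability was read by CellTiter-Glo luminescence, medium being phenol-red-free DMEM plus 10% FBS; concentration-response parameters came from normalized, curve-fitted qHTS data.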
ALOX12 inh = inhibitors of human 12S-lipoxygenase ALOX12. P18054. purified 12hLO, xylenol orange hydroperoxide absorbance. Potency, µM (highest dose often 108 µM), without a hit: top-dose activity change, negative = inhibition, actives largely listed as inhibitors. 580,000 tested, 1.1% active; note: % is set by controls: 0 for no effect and ±100 for the full control effect
Target sequence (P18054 whole entry, looked up): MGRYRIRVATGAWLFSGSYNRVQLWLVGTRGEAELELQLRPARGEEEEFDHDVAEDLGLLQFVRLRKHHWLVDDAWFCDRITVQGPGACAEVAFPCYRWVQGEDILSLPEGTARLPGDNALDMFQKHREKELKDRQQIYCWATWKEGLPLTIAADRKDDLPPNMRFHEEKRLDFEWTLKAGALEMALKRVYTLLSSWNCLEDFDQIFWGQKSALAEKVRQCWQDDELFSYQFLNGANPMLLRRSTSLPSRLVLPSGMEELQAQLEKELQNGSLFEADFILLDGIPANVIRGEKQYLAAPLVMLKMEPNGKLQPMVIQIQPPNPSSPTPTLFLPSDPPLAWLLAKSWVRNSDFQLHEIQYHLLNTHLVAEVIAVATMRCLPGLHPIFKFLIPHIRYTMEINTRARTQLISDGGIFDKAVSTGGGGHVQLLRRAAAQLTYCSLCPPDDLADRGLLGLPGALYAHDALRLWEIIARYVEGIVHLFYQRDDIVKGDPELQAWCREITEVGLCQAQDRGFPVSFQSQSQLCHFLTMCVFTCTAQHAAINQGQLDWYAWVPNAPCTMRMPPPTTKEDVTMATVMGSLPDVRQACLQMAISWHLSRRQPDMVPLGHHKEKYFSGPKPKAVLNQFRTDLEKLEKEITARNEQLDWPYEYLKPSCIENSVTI
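Hydroperoxide product was detected by ferrous iron/xylenol orange as the 573 to 405 nm absorbance ratio. Arachidonic acid at 40 uM (final) was turned over for 30 min at room temperature by 150 nM human 12hLO, pH 7.0 Hepes buffer, after 15 min compound preincubation.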
SW480 rerep = DNA re-replication induction in SW480 cells; SW480 DNA re-replication, Hoechst DNA content imaging, 48 h; Potency, µM (highest dose often 46.1 µM), without a hit: at the highest dose re-replication activation, most hits filed as activators; 340,000 tested, 1.8% active; note: % of control where 0% means no effect; nearly all actives have a fitted effect of over 55% in size
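First, 250 cells per well were seeded. Next, compound or vehicle (23 nL) was pinned in, plates sat 48 hr at 37 C. Finally Hoechst was added for 40 min before fluorescence scanning.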
PINK1 modulator = modulators of PINK1 expression. 410,000 tested, 0.2% active. AID 624263. Potency, µM (titrated, usually from 76.6 µM), for inactives: at the top dose activation (PINK1 increase), actives largely listed as activators. PINK1 immunofluorescence, high-content cytometry, 24 h; active = well fitted activation curve with a large enough effect; inconclusive = small, poorly fitted or top-dose-only effect; cell line not stated here; note: % of control where 0% means no effect; nearly all actives have a fitted effect of over 65% in size
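Stable cell line, 250 cells/well, 12 h attachment; compounds pinned at 5 concentrations, 24 h; CCCP control. Fixed with nuclear dye, primary antibodies 12 h at 10 degrees C, secondary plus cell stain; laser-scanning cytometer read.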
* marks the source's active call; other numbers are inactive results; i = inactive; ? = inconclusive; · = no result given; [ ] = remark or other dose. Unless noted, calls come from the whole dose curve; as a rule, active = well fitted curve in the direction sought with a large enough effect; inconclusive = small, poorly fitted or top-dose-only effect, or another doubt; inactive = no such curve, though single readings can be large; an effect the other way counts as inactive or inconclusive. Potency is the fitted concentration of half-maximal effect.

SMILES	KB-3-1 tox	MCF10A rerep	KB-V1 cytotox	ALOX12 inh	SW480 rerep	PINK1 modulator
COc1ccc2[nH]cc(C(C(=O)O)N3CCN(Cc4cccc(Cl)c4)CC3)c2c1 (stereo unspecified)	·	·	·	-6%	·	·
COc1ccccc1NC(=O)c1cnc(Nc2ccc(C)c(Cl)c2)c2ccccc12	·	·	·	-23%	·	·
CCCOc1ccc(N2C(=O)C/C(=C\c3ccccc3)C2=O)cc1	i	2%	i	83%	-1%	2%
Cc1ccccc1CN(c1ccc(C(=O)NCCC2=CCCCC2)cc1)S(C)(=O)=O	?	1%	13µM*	-8%	4%	0%
CCN(CC)c1ccc(C(=O)Nc2cccc(F)c2)cc1	i	?	i	-15%	13µM*	5%
COc1c(Cl)cc(Cl)cc1/C=C/C(=O)c1ccc(NC(=O)c2cccs2)cc1	?	3.7µM*	18µM*	-4%	6.5µM*	-3%
COCc1[nH]nc2c1C(c1ccc(F)cc1F)C(C#N)=C(N)O2 (stereo unspecified)	i	1%	i	2%	-1%	3%
COc1ccc(CC2CCN(C(=O)c3c(C)noc3-c3ccc4c(c3)OCO4)CC2)cc1	·	·	·	-6%	·	·
O=C(Nc1nc(-c2ccccc2)cs1)C1CCCCN1S(=O)(=O)c1ccc(Cl)cc1 (stereo unspecified)	?	?	13µM*	5%	21%	-2%[38.3 µM]
CC(C)(C)n1ncc2c(=O)n(CC(=O)NCc3ccccc3)cnc21	7.3µM*	15µM*	?	6%	21µM*	11%
COc1ccc(/C=C2\SC(=S)N(CCCC(=O)Nc3cc(C)on3)C2=O)cc1OC	i	1%	i	-26%	-3%	10µM*
CCOC(=O)C1CCN(S(=O)(=O)Cc2ccccc2)C1=O (stereo unspecified)	i	-1%	i	8%	-4%	0%
COc1ccc(C)cc1S(=O)(=O)N(C)CC(=O)N1CCCCC1	i	6%	?	-7%[57.4 µM]	-8%	-1%
COC(=O)c1c(N)n(-c2ccc(OC)c(Cl)c2)c2nc3ccccc3nc12	i	·	i	-37%	·	-1%
N#Cc1c(SCC(=O)N2CCOCC2)nc(N2CCCC2)c2c1CCCC2	·	·	·	-24%	·	·
Cc1ccc(-c2nn(C)c(=O)c3ccccc23)cc1CNC(=O)c1ccc(Cl)cc1	·	·	·	-8%	·	·
O=C(CCCC1C(=O)Nc2ccccc21)NCCc1noc(-c2ccccc2)n1 (stereo unspecified)	·	·	·	6%	·	·
O=[N+]([O-])c1ccc(Sc2ccccn2)nc1	i	-2%	?	203%	-5%	-1%
CCOC(=O)c1[nH]c(C)c(CCC(=O)N2CCC(C(=O)NCCN3CCCCC3C)CC2)c1C (stereo unspecified)	·	·	·	-1%	·	·
Cc1oc(-c2ccc3c(c2)OCCO3)cc1C(=O)NCC(=O)O	i	-4%	i	-15%	16%	-1%
Cc1cccc(C2CC(=O)c3cnn(-c4nc5ccccc5[nH]4)c3C2)c1 (stereo unspecified)	·	·	·	23%	·	·
Cc1cc(C)cc(NC(=O)c2ccc3ccccc3n2)c1	·	·	·	-21%	·	·
CCOC(=O)c1[nH]c2ccc(C)cc2c1NC(=O)CC	·	·	·	-22%	·	·
COc1ccc(-c2cc(-c3nnc(COC(=O)CC4CCCC4)o3)c3ccccc3n2)cc1OC	i	15µM*	i	-7%	?	2%
CN1C(=O)C(O)(CC(=O)c2ccccn2)c2cc(Br)ccc21 (stereo unspecified)	?	?	7.3µM*	?	?	5%
SMILES	KB-3-1 tox	MCF10A rerep	KB-V1 cytotox	ALOX12 inh	SW480 rerep	PINK1 modulator
CC(C)NC(=S)N/N=C/c1ccc([N+](=O)[O-])cc1	·	·	·	6%	·	·
Cn1c(SCC(=O)NCc2ccc3c(c2)OCCCO3)nnc1-c1cccs1	·	·	·	18%	·	·
Cc1ccc(C(=O)Nc2ccc(Cl)cc2C)c(Cl)c1	i	11%	16µM*	-5%	3%	0%
O=C(c1cccc(F)c1)N1CCN(c2cccc(Cl)c2)CC1	21µM*	?	12µM*	-2%	?	3%
CC(C)c1ccc(/C=C/C(=O)Nc2nc3ccc([N+](=O)[O-])cc3s2)cc1	i	-3%	i	-13%	-14%	·
CCOC(=O)c1sc2ccccc2c1OC(=O)c1ccccc1OC	i	?	i	-1%	0.58µM*	1%
O=C(Nc1ccc(CN2CCOCC2)cc1)c1ccc(Cl)cc1	?	14%	9.2µM*	0%	-10%	0%
CCOC(=O)N1CCN(C(=O)COc2cccc3c2CCN(Cc2ccc(F)cc2)C3=O)CC1	?	1%	?	0%	-3%	1%
CC(=C\c1ccccc1)/C=C1/SC(=S)N(C(C(=O)O)C(C)C)C1=O (stereo unspecified)	i	?	i	45µM*	-2%	-2%
CC1C(=O)N(Cc2ccccc2F)c2ccccc2N1C(=O)c1c(F)cccc1F (stereo unspecified)	?	21µM*	i	?	7%	-1%
COc1ccc(CNC(=O)c2ccc(C3Nc4ccccc4S(=O)(=O)N3)cc2)cc1OC (stereo unspecified)	·	·	·	-25%	·	·
CCOC(=O)c1c(NC(=O)c2noc3c2CC(C)CC3)sc(C)c1C (stereo unspecified)	·	·	·	-21%	·	·
NS(=O)(=O)c1ccc(CCNC(=O)COc2ccc3ccc(=O)oc3c2)cc1	·	·	·	9%	·	·
Cc1cc(Cl)c(C)c(S(=O)(=O)N2CCCC2c2nnc3ccccn23)c1Cl (stereo unspecified)	·	·	·	18%	·	·
CNC(=S)N/N=C/c1ccc(-c2ccc(C(=O)O)cc2)o1	i	?	6.5µM*	?	?	2%
Cc1ccc(NCC(=O)N2CCN(S(=O)(=O)c3ccc4ccccc4c3)CC2)cc1F	·	·	·	-11%	·	·
Cc1c(C(=O)NC(Cc2ccccc2)c2nc3ccccc3[nH]2)cccc1[N+](=O)[O-] (stereo unspecified)	i	20%	?	-9%	?	0%
O=C1C2=C(Nc3ccccc3SC2c2ccco2)c2ccccc21 (stereo unspecified)	i	16µM*	i	?	6%	2%
CCc1ccc2nc3n[nH]c(N)c3cc2c1	?	1%	12µM*	-14%	1%	-6%
O=C(Cc1ccccc1)Nc1sc2c(c1C(=O)Nc1ccc(Cl)cc1)CCCC2	·	·	·	16µM*	·	2%
CC(C)c1ccc(/C=N/NC(=O)c2cccc(Cl)c2)cc1	13µM*	5.8µM*	8.2µM*	16%	?	9%
CC(=O)Nc1ccc(S(=O)(=O)NC2CC2)cc1	i	0%	i	48%	1%	-1%
Cc1oc2c(c1C(=O)NC1CCCC1)CN(Cc1ccc(F)cc1)CC2	·	·	·	13µM*	·	·
Fc1ccccc1/C=N/NC(=S)Nc1ccc(Cl)cc1Cl	8.2µM*	?	1.5µM*	1%	3.3µM*	21%
COc1ccc(S(=O)(=O)N2CCOC2CNC(=O)C(=O)NCCc2ccc(OC)c(OC)c2)cc1 (stereo unspecified)	?	10%	18µM*	12%	12%	-1%
